In the library only some 7.5% were active in any assay of this set; here they are far more common.
FLuc counter: inhibits or activates purified firefly luciferase, miR-21 counter-screen; P08659; purified FLuc, Km substrates, luminescence inhibition; Potency, µM (titrated, usually from 57.5 µM), inactives show at the top dose activity change, negative = inhibition, actives largely listed as inhibitors; 360,000 compounds, 6.9% hits; AID 588342;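 further: plate controls were vehicle for no effect and reference inhibitor for full effect; nearly all actives have a fitted effect of over 55% in size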
Target sequence (P08659 whole entry, looked up): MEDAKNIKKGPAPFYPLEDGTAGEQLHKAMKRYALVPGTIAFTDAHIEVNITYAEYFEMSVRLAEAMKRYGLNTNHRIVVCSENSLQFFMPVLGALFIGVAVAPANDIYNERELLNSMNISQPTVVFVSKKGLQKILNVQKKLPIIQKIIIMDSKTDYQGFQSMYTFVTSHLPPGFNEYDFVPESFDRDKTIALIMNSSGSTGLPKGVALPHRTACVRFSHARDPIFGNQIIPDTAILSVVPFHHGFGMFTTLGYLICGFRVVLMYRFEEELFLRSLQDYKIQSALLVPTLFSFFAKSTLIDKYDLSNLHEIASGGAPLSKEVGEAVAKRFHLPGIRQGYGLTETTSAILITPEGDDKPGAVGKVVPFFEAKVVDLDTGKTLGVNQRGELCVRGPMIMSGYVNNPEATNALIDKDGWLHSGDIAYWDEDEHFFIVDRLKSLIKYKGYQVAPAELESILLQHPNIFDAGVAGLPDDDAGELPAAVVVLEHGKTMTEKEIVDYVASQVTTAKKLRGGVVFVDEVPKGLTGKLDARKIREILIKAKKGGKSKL
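Purified P. pyralis luciferase, 10 nM final, with Km-level 10 uM D-luciferin and 10 uM ATP in 50 mM Tris acetate pH 7.5, 10 mM Mg acetate, 0.01% Tween-20, 0.05% BSA; 6-point qHTS titration about 60 µM downward; luminescence read.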
ELG1 genotoxic: inducers of genotoxicity in HEK293T ELG1-luciferase cells. Potency, µM (doses to about 46 µM), without a hit: at the highest dose activity change, positive = activation, usual class: activators. HEK293T ELG1-luciferase reporter, luminescence, 16 h. 330,000 compounds, 1.3% hits; further: % of control where 0% means no effect; nearly all actives have a fitted effect of over 60% in size
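ELG1-luciferase HEK293T cells, 2,000/well; compound pinned in; 16 hr, 37 °C, 5% CO2; ONE-Glo, 30 min RT; luminescence on CCD imager.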
Rab9 prom act: Rab9 promoter activation | Huh7 Rab9 promoter-luciferase reporter, luminescence, 24 h | Potency, µM (series often up to 9.22 µM), for inactives: at the top dose activation, negative = inhibition, most hits filed as activators | 320,000 compounds, 2.8% hits | AID 485297; further: % of control where 0% means no effect; nearly all actives have a fitted effect of over 60% in size
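Huh7 cells stably carrying a Rab9 promoter-luciferase reporter, 1500 cells per well in OP-MEM I with 10% FBS, treated with compound 24 hours at 37C. Luciferase activity read by luminescence after 10 minutes with Amplite reagent.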
NPC1 prom act: activates the NPC1 promoter; Huh7 NPC1 promoter luciferase reporter, 24 h; Potency, µM (series often up to 9.22 µM), inactives show at the highest dose activation, most hits filed as activators; 320,000 compounds, 2.4% hits; AID 485313; further: % of control where 0% means no effect; nearly all actives have a fitted effect of over 60% in size
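Luminescence read-out of NPC1 promoter-driven luciferase in stably transfected Huh7 cells; compounds delivered in DMSO and left 24 h at 37C, 5% CO2, qHTS titration format.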
SMN2 splice enh: increases expression of the SMN2 splice variant | Potency, µM (doses to about 46.1 µM), for the others: at the top dose activity change, positive = activation, usual class: activators | HEK293 SMN2-luciferase splicing reporter, luminescence, 30-36 h | 210,000 compounds, 2.8% hits | AID 1458; further: % of control where 0% means no effect; nearly all actives have a fitted effect of over 55% in size
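HEK293 cells carry an SMN2 […]–luciferase reporter in which exon 7 inclusion puts luciferase in frame. Cells were plated 10-12 h before compound addition, then incubated 30-36 h at 37C. ONE-Glo luminescence was read; sodium butyrate at 4.5 mM final served as control.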
* hit, by the source's call; ? = inconclusive; / = no result given; ! = not confirmed by another sample; [ ] = dose if it differs, or a comment. The call rests on the fitted dose curve; in most records, active means well fitted curve in the direction sought with a large enough effect; inconclusive means small, poorly fitted or top-dose-only effect, or another doubt; inactive means no such curve, though single readings can be large; an effect the other way counts as inactive or inconclusive. Potency means the concentration at half of the fitted maximal effect.

SMILES | FLuc counter | ELG1 genotoxic | Rab9 prom act | NPC1 prom act | SMN2 splice enh
O=C(Nc1ccc(-c2nc3ccccc3o2)cc1)C1CCCO1 (stereo not given) | 1.3µM* | ? | 0.45µM* | 0.32µM* | 7.9µM*
Cc1ccc(C)c(NC(=O)CCc2nc(-c3ccc(C(C)(C)C)cc3)no2)c1 | 2.1µM* | / | / | / | -9%
COC(=O)CNC(=O)C1(C)C=CCN1C(=O)c1ccccc1 (stereo not given) | 15µM* | ? | ? | 15% | 11µM*
CCCCCc1nnc(NC(=O)c2ccc(N3CCCC3=O)cc2)s1 | -2% | 11% | 1% | 6% | /
CCOc1c2ccoc2nc2c(OC)c(OC)ccc12 | 21µM* | ? | 21% | 14% | /
Fc1ccc(-n2ncc3c(Nc4ccc5c(c4)OCCO5)ncnc32)cc1 | 17µM* | / | / | / | /
c1cncc(-c2nc3ccccc3[nH]2)c1 | ? | -1% | 16% | 17% | 10%
COc1ccc(Cl)cc1Nc1sc(C(=O)c2ccccc2)c(N)c1C(=O)Nc1ccccc1 | -3% | / | / | / | /
O=C(Nc1nnc(S(=O)(=O)N2CCOCC2)s1)c1cccc(F)c1 | 15µM*! | -2% | ? | ? | /
CC1=CN2C(=N)/C(=C/c3ccc(Sc4ccc(Cl)cc4)o3)C(=O)N=C2S1 | -1% | -1% | 1% | -2% | -36%
CC(C)(C)c1ccc(C(=O)N/N=C/c2ccccn2)cc1 | 9.5µM* | ? | 26% | 22% | /
COc1ccc(Nc2nc(N)c3cc(OC)c(OC)cc3n2)cc1 | 15µM* | / | / | / | 11%
CCCN1C(=O)c2ccc(C(=O)Nc3cc(C)ccc3O)cc2C1=O | 3.4µM* | ? | ? | 2.2µM* | /
CCN1CCN(c2ncnc3c2cnn3-c2cc(Cl)ccc2C)CC1 | -1% | / | / | / | /
O=c1oc2ccccc2c(O)c1/C=N/c1ncccn1 | ? | 5% | 3% | 2% | -27%
C=CCn1c(SCc2c(C)noc2C)nc2ccccc2c1=O | 1% | 10µM* | -18% | -22% | -18%
CSc1nsc(SC)c1C(N)=O | -2% | -5% | -4% | -3% | /
Cc1ccc(-c2nnc(-c3cccc(NC(=O)c4cccs4)c3)o2)cc1 | 2.7µM* | -6% | 2% | 29% | -14%
N=c1nc(N)nc2n1NC(c1ccc(F)cc1)=CS2 | 15µM* | 16% | -2% | -1% | 20%
CCCN1C(=O)c2cc(C(=O)NC3CCCCCC3)ccc2C1O (stereo not given) | 13µM* | 9.2µM* | 2.2µM* | 2µM* | 10µM*
CCCCn1c(N)c(N(CC(C)C)C(=O)CN2C(=O)c3ccccc3C2=O)c(=O)[nH]c1=O | 6% | -1% | -2% | 1% | /
C=CCn1c(SCc2csc(-c3ccc(C)cc3)n2)nnc1-c1ccccc1OC | 21µM* | -5% | 2% | -1% | /
CCOc1ccc(NC(=O)COC(=O)c2cc(=O)c3ccccc3o2)cc1 | -2% | -3% | 7% | 2% | /
CC(=O)Oc1ccc(C(=O)Nc2cccc(NC(=O)c3ccco3)c2)cc1 | 15µM* | -6% | 7% | -17% | /
CC(=O)Nc1ccc(NC(=O)c2ccc3c(c2)CCN3S(=O)(=O)c2ccc(C)cc2)cc1 | 0% | / | / | / | 6%
SMILES | FLuc counter | ELG1 genotoxic | Rab9 prom act | NPC1 prom act | SMN2 splice enh
Cc1ccccc1NC(=S)NCCc1ccccc1 | 1% | 0% | -3% | -1% | ?
CN(C(=O)C(C)(C)C)C1c2c(ccc3ccccc23)OCC1CO (stereo not given) | 4% | -3% | -5% | -3% | /
Cc1nc2nc(SCC(=O)NCCc3ccccc3)nn2c(C)c1Cc1c(F)cccc1Cl | -13% | / | / | / | 3%
N#CCCCSc1ncccc1-c1nc2ccccc2[nH]1 | ? | 15% | ? | ? | -7%
CCn1c(CNC(C)=O)nnc1SCC(=O)c1ccc(Br)cc1 | -3% | -1% | 0% | -5% | ?
CCc1sc(C(=O)N2CCc3ccccc32)cc1C | 1.9µM* | 1.8µM* | 0.35µM* | 1.1µM* | 8.9µM*
CC(C)(C)c1ccc(C(=O)n2cnc3ccccc32)cc1 | 3.4µM* | 11% | 2% | -1% | /
CCCN(CC(=O)Nc1cc(Cl)ccc1Cl)C(=O)c1ccccc1SCC(=O)N1CCCC1 | 1% | 1% | 5% | 7% | /
CONC(=O)C1CCN(C(=O)OCc2ccccc2)CC1 | -16% | 5% | ? | ? | 7.9µM*
CC(C)CCNC(=O)C(c1ccco1)N(C(=O)Cn1nnc2ccccc21)c1ccc2c(c1)OCO2 (stereo not given) | 3% | 0% | -1% | 0% | 30%
O=C(N/N=C/C(Br)=C/c1ccccc1)c1n[nH]c2c1CCC2 | 2.7µM* | ? | 0% | ? | 10µM*
Oc1c(Br)cc(/C=N/Nc2ccc(Cl)nn2)cc1Br | -5% | -1% | -6% | 0% | /
O=C(Cc1ccccc1)N1CCC2(CC1)NCCc1[nH]cnc12 | 0% | 0%[9.26 µM] | -2% | -3% | /
CCC(C)n1c(/C=C/c2ccccc2)nc2ccccc21 (stereo not given) | 12µM* | 0% | 3% | -2% | 13%
Cc1cc(/C=C2\C(=N)N3C(SCc4ccccc4)=NSC3=NC2=O)c(C)n1Cc1ccccc1 | 21µM* | 0% | -1% | -1% | -10%
CCC(/C=C1\Sc2ccc(OC)cc2N1CCO)=C\c1sc2ccc(OC)cc2[n+]1CCO | 15µM* | -11% | -9% | -4% | -74%
C/C=C\C=C/C(=O)Nc1cccc(C2=NOC3(C2)C[C@@H](C(N)=O)N(C(=O)C2(C)CC2)C3)c1 (stereo not given in full) | 15µM* | 7% | 4% | 5% | /
CCC1CCC(C(=O)NC(C(=O)Nc2cccc(OC)c2)C(C)C)CC1 (stereo not given) | 1% | / | / | / | 4%
Cc1cc(O)c(NC(=O)c2ccco2)cc1C | 30µM* | ? | 27% | 26% | 11µM*
Oc1ccc(N=Nc2ccccc2)cc1 | 9.5µM* | ? | 18% | ? | /
NS(=O)(=O)c1ccc(CCNC(=O)c2ccc(Br)s2)cc1 | 6% | -2% | -4% | -1% | /
O=C(Nc1ccccc1C(=O)O)c1ccc2c(c1)C(=O)N(c1cccc([N+](=O)[O-])c1)C2=O | 27µM* | 0% | -7% | 1% | /
CCOC(=O)c1ccccc1NC(=O)c1cc2ccccc2o1 | ? | -15% | ? | -2% | /
CC(C)(C)NS(=O)(=O)c1ccc(CCC(=O)Nc2ccc3c(c2)OCO3)cc1 | 2% | -1% | 10% | 2% | 0%
O=c1c2oc3nc4c(cc3c2ncn1CCCc1ccccc1)CCCC4 | 24µM* | 14% | ? | 24% | /
SMILES | FLuc counter | ELG1 genotoxic | Rab9 prom act | NPC1 prom act | SMN2 splice enh
CC1(C)CC(=O)C2=C(C1)Nc1nc(SCCN3CCOCC3)[nH]c(=O)c1C2c1cccs1 (stereo not given) | -2% | -2% | -4% | -3% | -8%
Cc1[nH]c2ccccc2c1/C=N/Nc1nc(Nc2ccc(F)cc2)nc(N2CCOCC2)n1 | 17µM* | -10% | -1% | 1% | -13%
O=C(CSc1nc2ccccc2o1)Nc1nc2ccccc2s1 | ? | 18% | -1% | 11% | -15%
CC1CCCC(NC(=O)c2ccc3c(c2)OCO3)C1C (stereo not given) | 12µM* | 18µM* | 3.5µM* | ? | /
COc1ccc2nc3c(cc2c1)c(NC(=O)c1cccs1)nn3CC(C)C | 7.6µM* | -1% | 19% | -3% | 13%
O=C(N=c1ccn(-c2nc3ccccc3nc2NS(=O)(=O)c2ccccc2)cc1)c1cccs1 | 0% | 0% | 1% | 1% | -1%

Screens as filed in PubChem.
